A selection: hits, their analogues and other compounds. The true share with any hit is near 1.2%.
NSD2 inh = blocks human histone methyltransferase NSD2 | O96028 | inhibition, % at 12.5 µM | NSD2 peptide methylation, AlphaScreen, 120 min | 0.54% of 310,000 active | AID 743445; in the data active = inhibition above about 50%
Glyco luc inh = blocks N-linked glycosylation in D54 reporter cells; reporter increase, % at 12.5 µM; D54 ERlucT glycosylation luciferase reporter, 24 h; percent of 100 nM tunicamycin response; 0.23% of 360,000 active;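 active = mean luciferase reporter signal, scaled so untreated is 0 and the glycosylation-blocking control 100, at or above a set limit in every replicate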;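 note: luciferase carries N-glycosylation sites so blocking glycosylation raises the light; 0% = median of neutral control wells and 100% = median of 100 nM tunicamycin wells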
CASP6 VEID inh = blocks human caspase-6 cleavage activity | purified caspase-6, Z-VEID-R110 cleavage fluorescence | P55212 | 0.53% of 350,000 active | AID 686996 | inhibition, % at 12.5 µM;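 active = mean inhibition across replicates at least about 35%, with every replicate also reaching that limit, limit read from the data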;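 note: 0% = median of neutral control wells and 100% = no fluorescence left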
Target sequence (P55212 24-179 limits assumed): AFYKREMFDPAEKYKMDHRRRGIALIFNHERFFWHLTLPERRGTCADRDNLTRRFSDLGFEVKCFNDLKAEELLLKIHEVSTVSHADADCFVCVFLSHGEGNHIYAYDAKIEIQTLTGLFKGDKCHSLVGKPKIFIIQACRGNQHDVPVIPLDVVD
Target sequence (P55212 194-293 limits assumed): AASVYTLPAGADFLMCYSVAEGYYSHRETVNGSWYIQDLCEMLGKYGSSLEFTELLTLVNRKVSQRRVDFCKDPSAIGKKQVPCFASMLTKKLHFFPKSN
RAD54 branch = RAD54 (human) branch migration inhibition | RAD54 Holliday junction branch migration, FAM/BHQ fluorescence | inhibition, % at 10.4 µM | Q92698 | 0.14% of 360,000 active;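 active = mean normalized replicate activity at least 40 and at least half of replicates scoring 40 or more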;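 note: 0% = median of neutral control wells and 100% = median of positive control wells; inhibitors cause a drop in the FAM fluorescence signal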
RAD52 anneal inh = blocks human RAD52 DNA annealing; AID 651710; 0.46% of 360,000 active; recombinant RAD52 DNA annealing, FRET fluorescence; inhibition, % at 18.7 µM; P43351;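 active = every replicate showing at least 50% inhibition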
Numbers without * were called inactive; ! = not active in a repeat.

How did Cc1cc(=O)n(CCCO)c(O)c1C#N do in these assays?
NSD2 inh: 0; Glyco luc inh: 1; RAD54 branch: -35

What do the screens show for `CC(C)(C)S(=O)(=O)N1C[C@H]2CC/C=C\C/C(c3ccccc3)=C\2[C@@H]1CCO`?
Glyco luc inh: 38*; CASP6 VEID inh: 1; RAD54 branch: 1; RAD52 anneal inh: -4

Results for CNC[C@H]1Oc2cc(C#Cc3ccc(OC)cc3)ccc2S(=O)(=O)N([C@@H](C)CO)C[C@@H]1C ?
CASP6 VEID inh: -1; RAD54 branch: 2; RAD52 anneal inh: 52*

What do the screens show for `C[C@@H]1CCCCO[C@H](CN(C)C(=O)c2ccncc2)[C@H](C)CN([C@@H](C)CO)C(=O)c2cc(NS(=O)(=O)c3ccc(Cl)cc3)ccc2O1`?
CASP6 VEID inh: 0; RAD54 branch: -4; RAD52 anneal inh: 11

Results for c1ncc(-c2ccc(C3[C@@H]4CN(Cc5ccc6c(c5)OCO6)C[C@H]3N4)cc2)cn1 (stereo not given in full) ?
CASP6 VEID inh: 2; RAD52 anneal inh: 51*

How did CCOCCCNCc1ccc(OC)cc1 do in these assays?
NSD2 inh: -2; Glyco luc inh: 1; RAD54 branch: 0

Results for CN1CCCCN2[C@H](C1)[C@@H](c1ccc(C#Cc3ccccc3F)cc1)[C@@H]2CO ?
CASP6 VEID inh: -3; RAD54 branch: 11; RAD52 anneal inh: 65*

Results for CN(C)c1ccc2c(O)cc(=O)n(C)c2c1 ?
NSD2 inh: 5; Glyco luc inh: 1; RAD54 branch: 0

How did COC(=O)c1sc(N2C(=O)C(=O)/C(=C(/O)c3ccccc3)C2c2ccco2)nc1C (stereo not given) do in these assays?
NSD2 inh: 3; Glyco luc inh: 2; CASP6 VEID inh: 37*; RAD52 anneal inh: -7

Results for CCOC(=O)c1c(NC(C)=O)sc2c1CCC(C=O)=C2Sc1ccccc1 ?
NSD2 inh: -6; Glyco luc inh: 32*; CASP6 VEID inh: -1; RAD54 branch: -3; RAD52 anneal inh: -31

What do the screens show for `O=C(O)/C(=C\c1ccc(Cl)cc1)c1ccc(S(=O)(=O)N2CCCC2)s1`?
NSD2 inh: 3; Glyco luc inh: 1; CASP6 VEID inh: 9; RAD54 branch: -6; RAD52 anneal inh: -11

How did Cc1cc(N2CCN(c3ccc([N+](=O)[O-])c4cccnc34)CC2)c2ccccc2n1 do in these assays?
Glyco luc inh: 105*

Results for Cc1cccc2cc(C(=O)CS(=O)(=O)c3ccc(Cl)cc3)c(=O)oc12 ?
NSD2 inh: 1

What do the screens show for `O=C(Nc1ccc(Cl)cc1)N1CCN(c2ccc3nnc(-c4ccc(F)cc4)n3n2)CC1`?
NSD2 inh: 1; Glyco luc inh: 100*; RAD54 branch: 0

What do the screens show for `C[C@H]1CCCCO[C@H](CN(C)C(=O)Nc2ccc(C(F)(F)F)cc2)[C@@H](C)CN([C@@H](C)CO)C(=O)c2cc(NS(C)(=O)=O)ccc2O1`?
CASP6 VEID inh: 0; RAD54 branch: -3; RAD52 anneal inh: 11

What do the screens show for `CS(=O)(=O)Nc1ccc2c(c1)[C@H]1C[C@@H](CC(=O)NC3CCCCC3)O[C@@H](CO)[C@H]1O2`?
CASP6 VEID inh: -3; RAD54 branch: -15; RAD52 anneal inh: -5

How did COc1ccc2c(-c3cc4ccc(OCc5ccc(F)cc5)cc4oc3=O)cc(=O)oc2c1 do in these assays?
NSD2 inh: 1; Glyco luc inh: 37*; CASP6 VEID inh: 1; RAD52 anneal inh: -15

Results for CCCCCc1cc(=O)oc2c(C(CCN3CCCCC3)c3ccc4c(c3)OCO4)c(OC)cc(OC)c12 (stereo not given) ?
Glyco luc inh: 1; CASP6 VEID inh: 1; RAD54 branch: -7; RAD52 anneal inh: 16

How did C[C@@H]1CN([C@@H](C)CO)C(=O)c2cc(-c3cccnc3)cnc2O[C@@H]1CN(C)C(=O)NC1CCCC1 do in these assays?
CASP6 VEID inh: 0; RAD54 branch: 4; RAD52 anneal inh: 14

What do the screens show for `CC1=C/C(=C\c2ccc(Br)o2)C(=O)O1`?
NSD2 inh: 98*; Glyco luc inh: 4; CASP6 VEID inh: 83*; RAD52 anneal inh: -16

How did Cc1cc(C)n(CCc2nc(-c3ccco3)cs2)n1 do in these assays?
NSD2 inh: -4; Glyco luc inh: -2; CASP6 VEID inh: 58*; RAD54 branch: 1; RAD52 anneal inh: -33

How did CCN(CC)CCN(C(=O)c1ccc([N+](=O)[O-])cc1)c1nc2c(OC)cccc2s1 do in these assays?
NSD2 inh: 13; Glyco luc inh: 2; CASP6 VEID inh: 0; RAD52 anneal inh: 8

How did COc1cccc(-c2ccc3c(c2)[C@H]2[C@H](CCN2C(=O)Nc2ccccc2OC)[C@H](CO)N3C)c1 do in these assays?
CASP6 VEID inh: -1; RAD54 branch: 10; RAD52 anneal inh: 51*

How did C[C@@H]1CCCCO[C@H](CN(C)S(=O)(=O)c2cn(C)cn2)[C@@H](C)CN([C@H](C)CO)C(=O)c2cc(NS(=O)(=O)c3cn(C)cn3)ccc2O1 do in these assays?
CASP6 VEID inh: 0; RAD54 branch: 1; RAD52 anneal inh: 12

Results for CCOC(=O)[C@H]1[C@H]2COc3ccc(C)cc3[C@@H]2N2C(=O)c3cc(OC)c(OC)cc3NC(=O)[C@@]12C ?
Glyco luc inh: 9; CASP6 VEID inh: 1; RAD54 branch: -1; RAD52 anneal inh: 17

Results for CSc1ccc(/C=C(\C(=O)O)c2ccc(S(=O)(=O)N3CCCCC3)s2)cc1 ?
NSD2 inh: 3; Glyco luc inh: 3; CASP6 VEID inh: 44*; RAD52 anneal inh: -10

How did NC(N)=N/N=C(\N=Nc1ccccc1)c1cccc2cccnc12 do in these assays?
NSD2 inh: 4; Glyco luc inh: 6; CASP6 VEID inh: -3; RAD52 anneal inh: 15

What do the screens show for `C[C@@H]1CN([C@@H](C)CO)S(=O)(=O)c2ccc(-c3ccc(C#N)cc3)cc2O[C@@H]1CN(C)Cc1ccccn1`?
Glyco luc inh: -1; CASP6 VEID inh: 45*!; RAD54 branch: 3; RAD52 anneal inh: -34

What do the screens show for `Cc1cc(C)nc(/N=C(\N)Nc2ccc(OCCC(C)C)cc2)n1`?
NSD2 inh: -1; Glyco luc inh: 48*; CASP6 VEID inh: -3; RAD54 branch: 9; RAD52 anneal inh: 33

What do the screens show for `O=C(C[C@@H]1CC[C@@H]2[C@H](COC[C@H](O)CN2C(=O)c2ccccc2)O1)Nc1ccc(-c2ccccc2)cc1`?
CASP6 VEID inh: 2; RAD54 branch: 10; RAD52 anneal inh: 5

What do the screens show for `O=C(CN1CCN(S(=O)(=O)c2ccc(F)cc2)CC1)c1ccc(O)c(O)c1`?
Glyco luc inh: -2; CASP6 VEID inh: 5; RAD52 anneal inh: -14

How did CO[C@H]1CN(C)C(=O)c2ccc(NC(=O)C3CC3)cc2OC[C@@H](C)N(Cc2ccc(F)cc2)C[C@H]1C do in these assays?
CASP6 VEID inh: 6; RAD54 branch: -3; RAD52 anneal inh: 26

Screening data (PubChem)
